{
  "source": "PubChem BioAssay (NCI)",
  "key": {"[1]": {"test": "NCI Yeast Anticancer Drug Screen. Data for the rad52 strain (AID 147);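 note: 0% = growth of vehicle-treated control cultures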", "conditions": "S. cerevisiae rad52 mutant growth inhibition, active compounds read high", "outline": "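Inhibition of yeast growth, referenced to vehicle controls, was the measured output for a strain with defective DNA damage repair.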"}, "[2]": {"test": "NCI Yeast Anticancer Drug Screen. Data for the wt1 strain (AID 149);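 note: 0% = growth of vehicle-treated wt1 cultures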", "conditions": "S. cerevisiae wt1 strain (SPY 50644) growth inhibition, active compounds read high", "outline": "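The wt1 strain was treated with compounds, and growth was compared with vehicle-treated cultures to give inhibition.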"}, "[3]": {"test": "NCI Yeast Anticancer Drug Screen. Data for the rad50 strain (AID 155);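 note: 0% = growth of vehicle-only cultures of the same strain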", "conditions": "S. cerevisiae rad50 strain growth inhibition, active compounds read high", "outline": "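Cells are treated with compound, grown, and their growth is then scored against vehicle-only cultures of the same repair-deficient yeast strain.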"}, "[4]": {"test": "NCI Yeast Anticancer Drug Screen. Data for the mec2-1 strain (AID 157)", "conditions": "S. cerevisiae mec2-1 strain, active compounds read high", "outline": "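Each compound was tested on mec2-1 yeast, a strain altered in DNA damage repair or cell cycle control. Growth inhibition is reported relative to vehicle.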"}, "[5]": {"test": "NCI Yeast Anticancer Drug Screen. Data for the rad14 strain (AID 159);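 note: 0% = growth of vehicle-treated control cultures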", "conditions": "S. cerevisiae rad14 strain growth inhibition, active compounds read high", "outline": "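Readout: yeast growth inhibition, referenced to vehicle-only cultures. Strain bears a defined alteration in DNA damage repair.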"}, "[6]": {"test": "NCI Yeast Anticancer Drug Screen. Data for the sgs1 mgt1 strain (AID 161);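 note: 0% = growth of cultures given vehicle only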", "conditions": "S. cerevisiae sgs1 mgt1 strain, active compounds read high", "outline": "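Mutant yeast exposed to compound; growth scored against vehicle-only wells.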"}, "[7]": {"test": "NCI Yeast Anticancer Drug Screen. Data for the CLN2oe strain (AID 163);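 note: 0% = growth of vehicle-only control cultures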", "conditions": "S. cerevisiae CLN2oe strain, active compounds read high", "outline": "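First, the altered yeast strain was treated with each compound; second, its growth was measured; finally, inhibition was derived by comparison with vehicle controls.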"}, "[8]": {"test": "NCI Yeast Anticancer Drug Screen. Data for the cln2 rad14 strain (AID 165);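 note: 0% = growth equal to vehicle treated cultures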", "conditions": "S. cerevisiae cln2 rad14 strain, active compounds read high", "outline": "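Test compounds were added to cln2 rad14 yeast cultures; inhibition of growth was then determined by comparison with vehicle treatment.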"}, "[9]": {"test": "NCI Yeast Anticancer Drug Screen. Data for the bub3 strain (AID 167)", "conditions": "S. cerevisiae bub3 mutant strain, active compounds read high", "outline": "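Part of a panel of yeast mutants defective in DNA damage repair or cell cycle regulation. Each strain is grown with compound, and inhibition is calculated relative to solvent-treated cultures.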"}, "[10]": {"test": "NCI Yeast Anticancer Drug Screen. Data for the wt2 strain (AID 169);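 note: 0% = growth of vehicle-treated yeast cultures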", "conditions": "S. cerevisiae wt2 strain growth inhibition, active compounds read high", "outline": "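The panel's yeast strains carry defined changes in DNA repair or cell cycle genes. Each strain is grown with compound, and growth loss is scored relative to vehicle.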"}, "[11]": {"test": "NCI Yeast Anticancer Drug Screen. Data for the mlh1 strain (AID 171);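 note: 0% = growth of vehicle-treated control cultures of the same strain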", "conditions": "S. cerevisiae mlh1 strain growth inhibition, active compounds read high", "outline": "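Inhibition values reflect reduced yeast growth in the presence of compound, referenced to vehicle controls, using a strain chosen for its alteration in DNA repair or cell cycle control.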"}, "[12]": {"test": "NCI Yeast Anticancer Drug Screen. Data for the sgs1 strain (AID 173);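 note: 0% = growth of vehicle-only control cultures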", "conditions": "S. cerevisiae sgs1 mutant, active compounds read high", "outline": "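Vehicle-treated cultures served as reference for growth inhibition of a yeast strain altered in DNA damage repair or cell cycle control after compound exposure.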"}, "[13]": {"test": "NCI Yeast Anticancer Drug Screen. Data for the mlh1 rad18 strain (AID 175)", "conditions": "S. cerevisiae mlh1 rad18 strain growth inhibition, active compounds read high", "outline": "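Inhibition values reflect reduced growth of mutant yeast versus vehicle-treated controls following compound exposure; the mutations affect DNA damage repair.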"}, "[14]": {"test": "NCI Yeast Anticancer Drug Screen. Data for the rad18 strain (AID 177)", "conditions": "S. cerevisiae rad18 mutant growth inhibition, active compounds read high", "outline": "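Steps: expose repair-mutant yeast to compound; measure growth; express as inhibition relative to vehicle control.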"}, "[15]": {"conditions": "at 5.0 µM (retest, dose inferred, filed as 0.5)"}, "[16]": {"conditions": "at 50.0 µM (retest, dose inferred, filed as 5.0)"}},
  "note": "About 79,000 compounds went through this panel and 15% of them were active in at least one assay; those are over-represented in the sample as a whole. Values without a mark were called inactive. The source made the active and inactive calls. Cut-off read from the data, not from the text of the source: active = growth inhibition above about 70%; inactive = the rest.",
  "data": [
    {"smiles": "CC1=CC2C(C(C)C)CC1C1C(=O)OC(=O)C21", "note": "(stereo not drawn)", "values": [
      {"measurement": "growth inhibition", "setting": "[1]; at 1.2 µM", "value": -12, "unit": "%"},
      {"measurement": "growth inhibition", "setting": "[1]; at 3.7 µM", "value": -14, "unit": "%"},
      {"measurement": "growth inhibition", "setting": "[1]; at 11.0 µM", "value": -2, "unit": "%"},
      {"measurement": "growth inhibition", "setting": "[1]; at 33.0 µM", "value": 20, "unit": "%"},
      {"measurement": "growth inhibition", "setting": "[1]; at 100.0 µM", "value": "71% (active)"},
      {"measurement": "growth inhibition", "setting": "[2]; at 1.2 µM", "value": -5, "unit": "%"},
      {"measurement": "growth inhibition", "setting": "[2]; at 3.7 µM", "value": 0, "unit": "%"},
      {"measurement": "growth inhibition", "setting": "[2]; at 11.0 µM", "value": 6, "unit": "%"},
      {"measurement": "growth inhibition", "setting": "[2]; at 33.0 µM", "value": 13, "unit": "%"},
      {"measurement": "growth inhibition", "setting": "[2]; at 100.0 µM", "value": 51, "unit": "%"},
      {"measurement": "growth inhibition", "setting": "[3]; at 1.2 µM", "value": -13, "unit": "%"},
      {"measurement": "growth inhibition", "setting": "[3]; at 3.7 µM", "value": -16, "unit": "%"},
      {"measurement": "growth inhibition", "setting": "[3]; [15]", "value": -127, "unit": "%"},
      {"measurement": "growth inhibition", "setting": "[3]; at 11.0 µM", "value": -12, "unit": "%"},
      {"measurement": "growth inhibition", "setting": "[3]; at 33.0 µM", "value": 24, "unit": "%"},
      {"measurement": "growth inhibition", "setting": "[3]; [16]", "value": "83% (active)"},
      {"measurement": "growth inhibition", "setting": "[3]; at 50.0 µM", "value": "86.7% (active)"},
      {"measurement": "growth inhibition", "setting": "[3]; at 100.0 µM", "value": "81% (active)"},
      {"measurement": "growth inhibition", "setting": "[4]; at 1.2 µM", "value": -1, "unit": "%"},
      {"measurement": "growth inhibition", "setting": "[4]; at 3.7 µM", "value": 0, "unit": "%"},
      {"measurement": "growth inhibition", "setting": "[4]; [15]", "value": -42, "unit": "%"},
      {"measurement": "growth inhibition", "setting": "[4]; at 11.0 µM", "value": -2, "unit": "%"},
      {"measurement": "growth inhibition", "setting": "[4]; at 33.0 µM", "value": 2, "unit": "%"},
      {"measurement": "growth inhibition", "setting": "[4]; [16]", "value": "86% (active)"},
      {"measurement": "growth inhibition", "setting": "[4]; at 50.0 µM", "value": "76.5% (active)"},
      {"measurement": "growth inhibition", "setting": "[4]; at 100.0 µM", "value": 37, "unit": "%"},
      {"measurement": "growth inhibition", "setting": "[5]; at 1.2 µM", "value": -2, "unit": "%"},
      {"measurement": "growth inhibition", "setting": "[5]; at 3.7 µM", "value": 4, "unit": "%"},
      {"measurement": "growth inhibition", "setting": "[5]; at 11.0 µM", "value": 13, "unit": "%"},
      {"measurement": "growth inhibition", "setting": "[5]; at 33.0 µM", "value": 24, "unit": "%"},
      {"measurement": "growth inhibition", "setting": "[5]; at 100.0 µM", "value": "78% (active)"},
      {"measurement": "growth inhibition", "setting": "[6]; [15]", "value": -60, "unit": "%"},
      {"measurement": "growth inhibition", "setting": "[6]; [16]", "value": 25, "unit": "%"},
      {"measurement": "growth inhibition", "setting": "[6]; at 50.0 µM", "value": 13.6, "unit": "%"},
      {"measurement": "growth inhibition", "setting": "[7]; at 1.2 µM", "value": -7, "unit": "%"},
      {"measurement": "growth inhibition", "setting": "[7]; at 3.7 µM", "value": -11, "unit": "%"},
      {"measurement": "growth inhibition", "setting": "[7]; at 11.0 µM", "value": -10, "unit": "%"},
      {"measurement": "growth inhibition", "setting": "[7]; at 33.0 µM", "value": -9, "unit": "%"},
      {"measurement": "growth inhibition", "setting": "[7]; at 100.0 µM", "value": 16, "unit": "%"},
      {"measurement": "growth inhibition", "setting": "[8]; [15]", "value": -53, "unit": "%"},
      {"measurement": "growth inhibition", "setting": "[8]; [16]", "value": 47, "unit": "%"},
      {"measurement": "growth inhibition", "setting": "[8]; at 50.0 µM", "value": 13.4, "unit": "%"},
      {"measurement": "growth inhibition", "setting": "[9]; at 1.2 µM", "value": -6, "unit": "%"},
      {"measurement": "growth inhibition", "setting": "[9]; at 3.7 µM", "value": -6, "unit": "%"},
      {"measurement": "growth inhibition", "setting": "[9]; [15]", "value": -71, "unit": "%"},
      {"measurement": "growth inhibition", "setting": "[9]; at 11.0 µM", "value": -9, "unit": "%"},
      {"measurement": "growth inhibition", "setting": "[9]; at 33.0 µM", "value": -6, "unit": "%"},
      {"measurement": "growth inhibition", "setting": "[9]; [16]", "value": 66, "unit": "%"},
      {"measurement": "growth inhibition", "setting": "[9]; at 50.0 µM", "value": "70.8% (active)"},
      {"measurement": "growth inhibition", "setting": "[9]; at 100.0 µM", "value": 50, "unit": "%"},
      {"measurement": "growth inhibition", "setting": "[10]; at 1.2 µM", "value": -8, "unit": "%"},
      {"measurement": "growth inhibition", "setting": "[10]; at 3.7 µM", "value": -2, "unit": "%"},
      {"measurement": "growth inhibition", "setting": "[10]; at 11.0 µM", "value": 11, "unit": "%"},
      {"measurement": "growth inhibition", "setting": "[10]; at 33.0 µM", "value": 36, "unit": "%"},
      {"measurement": "growth inhibition", "setting": "[10]; at 100.0 µM", "value": "86% (active)"},
      {"measurement": "growth inhibition", "setting": "[11]; at 1.2 µM", "value": -16, "unit": "%"},
      {"measurement": "growth inhibition", "setting": "[11]; at 3.7 µM", "value": -7, "unit": "%"},
      {"measurement": "growth inhibition", "setting": "[11]; at 11.0 µM", "value": -6, "unit": "%"},
      {"measurement": "growth inhibition", "setting": "[11]; at 33.0 µM", "value": 10, "unit": "%"},
      {"measurement": "growth inhibition", "setting": "[11]; at 100.0 µM", "value": 56, "unit": "%"},
      {"measurement": "growth inhibition", "setting": "[12]; at 1.2 µM", "value": -14, "unit": "%"},
      {"measurement": "growth inhibition", "setting": "[12]; at 3.7 µM", "value": -10, "unit": "%"},
      {"measurement": "growth inhibition", "setting": "[12]; at 11.0 µM", "value": 7, "unit": "%"},
      {"measurement": "growth inhibition", "setting": "[12]; at 33.0 µM", "value": 27, "unit": "%"},
      {"measurement": "growth inhibition", "setting": "[12]; at 100.0 µM", "value": "88% (active)"},
      {"measurement": "growth inhibition", "setting": "[13]; [15]", "value": -140, "unit": "%"},
      {"measurement": "growth inhibition", "setting": "[13]; [16]", "value": "77% (active)"},
      {"measurement": "growth inhibition", "setting": "[13]; at 50.0 µM", "value": "76.4% (active)"},
      {"measurement": "growth inhibition", "setting": "[14]; at 1.2 µM", "value": -9, "unit": "%"},
      {"measurement": "growth inhibition", "setting": "[14]; at 3.7 µM", "value": -6, "unit": "%"},
      {"measurement": "growth inhibition", "setting": "[14]; at 11.0 µM", "value": -6, "unit": "%"},
      {"measurement": "growth inhibition", "setting": "[14]; at 33.0 µM", "value": 3, "unit": "%"},
      {"measurement": "growth inhibition", "setting": "[14]; at 100.0 µM", "value": 69, "unit": "%"}
    ]}
  ]
}
